Compound activity: PubChem BioAssay, National Center for Advancing Translational Sciences (NCATS)
GALK inh: inhibits human galactokinase; P51570; recombinant GALK, Kinase-Glo ATP luminescence, 1 h; Potency, µM (highest dose often 57.5 µM), inactives show top-dose activity, negative = inhibition, usual class: inhibitors; 44,000 tested, under 10 active; AID 1347072;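 further: plate controls were full GALK reaction for no effect and reaction lacking GALK for full effect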
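Luminescent ATP-depletion readout (Kinase-Glo Plus, 10 min) after 1 h RT reaction of 5 nM GALK, 35 uM ATP, 100 uM galactose, pH 8.0 HEPES buffer. Decreased kinase activity scored as inhibition.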
GPR32 ag: agonists of human resolvin D1 receptor DRV1 (GPR32). CHO-K1 GPR32 beta-arrestin PathHunter luminescence, 90 min; zero percent set by DMSO-only wells. AID 1346428. activation, % at 76.9 µM. O75388. 2.5% of 48,000 active;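 active means activation of at least 60% and not above a set upper limit, about 1 call in 100 departs from these limits; inconclusive means activation of 40% to 60%, or above that upper limit; inactive means activation under 40%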; further: 0% is about no effect
Target sequence (O75388 whole entry, looked up): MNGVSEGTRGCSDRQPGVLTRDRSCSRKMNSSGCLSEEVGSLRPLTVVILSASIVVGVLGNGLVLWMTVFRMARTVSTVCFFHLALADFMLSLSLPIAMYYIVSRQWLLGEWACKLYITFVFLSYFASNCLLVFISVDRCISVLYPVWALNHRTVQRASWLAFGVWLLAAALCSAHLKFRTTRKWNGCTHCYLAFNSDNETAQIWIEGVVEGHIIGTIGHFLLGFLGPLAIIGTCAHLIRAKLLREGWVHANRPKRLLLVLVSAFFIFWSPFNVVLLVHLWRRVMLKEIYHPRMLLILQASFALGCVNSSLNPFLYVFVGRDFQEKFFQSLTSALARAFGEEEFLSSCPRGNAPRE
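Agonism was scored by beta-Gal fragment complementation (chemiluminescent read, 1 h detection at ambient temperature) reporting beta-arrestin binding to GPR32 in engineered CHO-K1 cells. Compound treatment lasted 90 min at 37 C, normalized to a DMSO basal control.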
NTMT1 inh: inhibitors of human N-terminal methyltransferase NTMT1. Q9BV86. NTMT1 MTase-Glo SAH luminescence, purified enzyme. Potency, µM (top dose mostly 114 µM), for inactives: at the top dose activity change, negative = inhibition, usual class: inhibitors. 2.5% of 59,000 active. AID 1645870;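 further: potency means the concentration at half of the fitted maximal effect; plate controls were DMSO vehicle for no effect and no enzyme for full effect; nearly all actives have a fitted effect of over 65% in size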
GALC G270D up: enhancers of human galactocerebrosidase G270D mutant activity in cells. 145M-Twi-hGALC-G270D cells (Twitcher mouse brain line with human GALC G270D), HMU-beta-Gal fluorescence, 48 h. Potency, µM (highest dose often 57.5 µM), actives largely listed as activators. 0.1% of 45,000 active. AID 1159614; further: potency means the concentration at half of the fitted maximal effect; 0% is about no effect; nearly all actives have a fitted effect of over 65% in size
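Fluorogenic HMU-b-Gal hydrolysis (0.1 mM final, pH 5.2 citrate-phosphate with 1 mg/mL sodium taurocholate; carbonate stop buffer) measures mutant GALC activity after compound treatment of live 145M-Twi Twitcher brain cells stably carrying human GALC-G270D, with wild-type GALC line alongside; activation sought.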
B2AR arrestin ag: beta-arrestin recruitment by human beta2-adrenergic receptor ligands. P07550. HTLA Tango cells, beta-arrestin recruitment, luciferase luminescence, 18 h. Potency, µM (series often up to 46.1 µM), hits mostly activators. 44,000 tested, under 10 active. AID 1347077;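 further: potency means the concentration at half of the fitted maximal effect; 0% = DMSO and full agonism = EC100 isoproterenol or metaproterenol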
Target sequence (P07550 whole entry, looked up): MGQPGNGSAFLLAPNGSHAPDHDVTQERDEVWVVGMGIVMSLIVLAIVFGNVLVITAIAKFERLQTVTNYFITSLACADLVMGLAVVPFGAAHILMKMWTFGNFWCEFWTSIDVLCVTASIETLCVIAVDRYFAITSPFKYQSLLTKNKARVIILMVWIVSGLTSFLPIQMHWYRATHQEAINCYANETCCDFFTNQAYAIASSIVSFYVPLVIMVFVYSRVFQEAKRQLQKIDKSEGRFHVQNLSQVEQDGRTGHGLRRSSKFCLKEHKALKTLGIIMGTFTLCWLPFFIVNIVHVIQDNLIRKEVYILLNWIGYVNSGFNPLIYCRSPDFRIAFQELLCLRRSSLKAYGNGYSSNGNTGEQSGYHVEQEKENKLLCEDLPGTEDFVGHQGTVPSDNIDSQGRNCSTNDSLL
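Luminescence read-out: arrestin recruitment to recombinant beta2-AR releases tTA, inducing luciferase. Cells exposed 18 hr at 37 degrees C to up to 46 microM compound; %Activity from corrected signal, concentration-response curves classified by r2, magnitude and efficacy.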
TSG101-PTAP inh: TSG101-PTAP interaction inhibition, HIV-1 budding. Q99816. Fluorescence polarization, FITC-PTAP peptide/Tsg101, 20 min. Potency, µM (doses to about 115 µM), usual class: inhibitors. 44,000 tested, under 10 active; further: potency means the concentration at half of the fitted maximal effect; 0% is about no effect
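Fluorescence polarization binding of Tsg101 binding domain (10 uM final) to FITC-labeled PTAP-motif peptide (50 nM final) in HEPES pH 7.5/NaCl/Tween 20/EDTA/TCEP buffer; 20 min at r.t. Actives by curve class, <25 µM, efficacy <60% inhibition.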
An asterisk follows results filed as active; i = inactive; ? = inconclusive; / = no result given; ! = repeats disagree; [ ] = another dose, or the depositor's remark. Sampled rows, rich in hits. Any-hit rate of the full collection: about 3.6%. Unless noted, the call rests on the fitted dose curve; in most records, active means well fitted curve in the direction sought with a large enough effect; inconclusive means small, poorly fitted or top-dose-only effect, or another doubt; inactive means no such curve, though single readings can be large; an effect the other way counts as inactive or inconclusive.

SMILES	GALK inh	GPR32 ag	NTMT1 inh	GALC G270D up	B2AR arrestin ag	TSG101-PTAP inh
O=C1c2[nH]nc(-c3ccc(Br)cc3)c2C(c2cccc(O)c2)N1c1ccc(Cl)cc1 (stereo not drawn)	8.0%	95.7*	7.9%	i	i	i
O=C(O)c1ccc(-n2cccc2/C=C2\SC(=O)N(Cc3ccccc3Cl)C2=O)cc1	/	/	50.1µM*	/	/	/
CC(c1ncncc1F)C(O)(Cn1cncn1)c1ccc(F)cc1F (stereo not drawn)	/	/	4.0%[57.5 µM]	/	/	/
Cc1sc(NC(=O)Cc2ccc3c(c2)OCO3)nc1-c1ccc2c(c1)CCN2C(=O)c1ccccc1C(F)(F)F	/	/	10.6%[57.5 µM]	/	/	/
Cn1cc(C(=O)N2CCN(c3cccc(C(F)(F)F)c3)CC2)c2c3ccccc3n(C)c2c1=O	-6.4%	117.9*	8.1%	i	i	i
CN1C[C@@H]2c3ccccc3Oc3ccc(Cl)cc3[C@H]2C1	/	/	-2.4%	/	/	/
CCc1ccc(-n2c(=O)c3c4c(sc3n(CC(=O)NCCCOC)c2=O)CCC4)cc1	1.9%	-19.2	-9.0%	i	i	i
Cc1ccc(CN2CCC(CNc3ncnc4onc(-c5ccc(F)cc5)c34)CC2)cc1	-1.8%	31.5	79.4µM*	i	i	i
Cc1cccc(-c2nc(CCNC(=O)Cc3ccc(F)cc3)cs2)c1	0.3%	-16.0	10.4%	i	i	i
COCCCNC(=O)Cn1c(=O)n(-c2ccc(Cl)cc2)c(=O)c2c3c(sc21)CCCCC3	3.6%	60.1*	1.5%	i	i	i
COc1ccc2c(CNCCc3ccco3)c(C(=O)O)n(Cc3ccc(C)cc3)c2c1	0.0%	89.4*	-0.6%	i	i	i
Cc1cc(C)cc(NC(=O)C2CC(=O)N(c3ccccc3)C2)c1 (stereo not drawn)	6.7%	118.1*	1.5%	i	i	i
O=C(Nc1ccc(S(=O)(=O)Nc2nccs2)cc1)c1ccnc2ccccc12	/	/	7.2%	/	/	/
CCC(=O)NC(c1cccs1)c1cc([N+](=O)[O-])c2cccnc2c1OC (stereo not drawn)	/	/	50.1µM*!	/	/	/
O=C(/C=C/c1ccc2ccc(C(F)(F)F)cc2n1)c1ccncc1	/	/	-14.0%	/	/	/
COc1cc(C(=O)NC2CCN(C)CC2)ccc1Nc1ncc2c(n1)N(C1CCCC1)CCC(=O)N2C(C)C	/	/	22.4µM*	/	/	/
Cc1ccc(C)c(N2CCN(C(=O)C3CCCN(S(=O)(=O)c4cccc5nsnc45)C3)CC2)c1 (stereo not drawn)	2.2%	66.0*	-0.4%	i	i	i
CC(=O)N1CCN(c2ccc(O)cc2)CC1	/	42.0	28.2µM*	i	/	/
CC(C)CC(=O)c1c(O)cc2c(c1O)C(CC(C)C)C1=C(O2)C(C)(C)C(=O)C(C)(C)C1=O (stereo not drawn)	/	/	-15.7%[29.8 µM]	/	/	/
Cc1ccc(CNC(=O)CN(c2ccc(C)cc2)S(=O)(=O)c2c(C)nn(C)c2C)cc1	8.6%	-1.7	0.5%	i	i	i
CC(=O)Nc1sc2c(c1-c1cccc3c1sc1ccccc13)CCNC2	/	/	-5.2%	/	/	/
Clc1nc(CN2CCOCC2)nc2sc3c(c12)CCCC3	/	/	-3.1%	/	/	/
Cc1ccc2c(c1)c(=O)c1ccccc1n2CCCC(=O)Nc1c(F)cccc1F	-3.9%	11.3	6.4%	1.12µM*	i	i
CC(C)(C)c1ccc(C(=O)NNc2ncnc3c2cnn3-c2ccc(Cl)cc2)cc1	-5.7%	25.7	29.0%	i	i	i
O=C(NCCc1csc(-c2ccc(F)cc2)n1)c1c(F)cccc1Cl	1.7%	45.4	0.6%	i	i	i
SMILES	GALK inh	GPR32 ag	NTMT1 inh	GALC G270D up	B2AR arrestin ag	TSG101-PTAP inh
C[C@@H]1O[C@@H](O[C@H]2[C@H](O[C@H]3[C@H](O[C@H]4CC[C@@]5(C)C(CC[C@]6(C)C5CC=C5[C@@H]7CC(C)(C)CC[C@]7(C(=O)O[C@@H]7O[C@H](CO)[C@@H](O[C@@H]8O[C@@H](C)[C@H](O)[C@@H](O)[C@H]8O)[C@H](O)[C@H]7O)CC[C@]56C)C4(C)C)OC[C@H](O)[C@@H]3O)O[C@H](CO)[C@@H](O)[C@@H]2O)[C@H](O)[C@H](O)[C@H]1O (stereo partly drawn)	/	/	1.0%[6.45 µM]	/	/	/
Cc1ccc(Cl)cc1NS(=O)(=O)c1ccc2c(c1)NC(=O)CCS2	2.4%	93.9*	21.4%	i	i	i
CCOC(=O)c1ccc(Nc2nc3ccccc3nc2NS(=O)(=O)c2ccc(Cl)cc2)cc1	-1.4%	?	6.5%	i	i	i
CCc1c(C)sc2c1CCN(Cc1cccc(OC)c1)C2c1ccccc1 (stereo not drawn)	-5.1%	61.4*	-24.2%	i	i	i
CCOC(=O)c1c(C)[nH]c(C)c1S(=O)(=O)N1CCN(c2cccc(C(F)(F)F)c2)CC1	0.9%	-9.6	-6.1%	1.12µM*	i	i
C[C@@H]1O[C@@H](O[C@H]2[C@@H]3C=CO[C@@H](O[C@@H]4O[C@H](CO)[C@@H](O)[C@H](O)[C@H]4O)[C@@H]3[C@@]3(CO)O[C@@H]23)[C@H](O)[C@H](O)[C@H]1OC(=O)/C=C/c1ccc(O)cc1	/	/	2.8%[12.6 µM]	/	/	/
Cc1nc(-c2ccc(S(=O)(=O)Nc3ccc(OC(F)(F)F)cc3)cc2)co1	-10.9%	114.3*	12.3%	i	i	i
O=C(CN1C(=O)N/C(=C\c2cn(-c3cccc(C(=O)O)c3)cn2)C1=O)Nc1ccc(Cl)cc1	/	/	-12.7%	/	/	/
O=S(=O)(c1ccc2c(c1)OCCO2)N1CCN(S(=O)(=O)c2ccc(Br)cc2F)CC1	/	/	2.5%	/	/	/
Cc1ccc(Nc2ncnc3c2cnn3-c2ccccc2)c(C)c1	3.2%	20.5	11.2µM*	i	i	i
Cc1ccc(C)c2sc(N3CCN(C(=O)c4ccco4)CC3)nc12	2.2%	87.8*	-6.7%	i	i	i
CC1=C(C(=O)OC2CCCC2)C(c2c(Cl)cccc2Cl)CC(=O)N1 (stereo not drawn)	-8.8%	82.3*	-3.7%	i	i	i
O=C(CC1C(=O)Nc2ccccc21)OC[C@H]1O[C@@H](OCCc2ccc(O)cc2)[C@H](O)[C@@H](O)[C@@H]1O (stereo partly drawn)	/	/	-19.4%[29.8 µM]	/	/	/
CN(C)c1ccc(CNC(=O)c2ccc3nc(Cc4ccccc4)oc3c2)cc1	0.3%	-21.2	-10.1%	i	i	i
CCOc1ccc(Nc2oc(-c3ccc(COc4ccc(OC)cc4)o3)nc2C#N)cc1	5.3%	86.3*	12.6%	i	i	i
COc1cc(OC)c(NC(=O)CC(C)S(=O)(=O)c2ccc3c(c2)NC(=O)CO3)cc1Cl (stereo not drawn)	3.1%	73.4*	9.4%	i	i	i
CC(C)(C)N=Cc1c(-c2ccccc2)no[n+]1[O-]	/	/	6.5%	/	/	/
Cc1cnc(-c2ccccc2C(C)C)nc1NCC1CCN(C2COC2)CC1	/	/	2.9%[57.5 µM]	/	/	/
Cc1ccc(CCNc2ncnc3onc(C)c23)cc1	0.1%	96.8*	-4.6%	i	i	i
CN(C)c1ccc(/C=C(\C#N)c2nc3ccccc3c(=O)[nH]2)cc1	2.2%	-4.4	35.5µM*	i	i	i
COc1ccc(C(=O)Nc2ccc3oc(-c4cc(Cl)ccc4Cl)nc3c2)cc1Br	0.0%	1.3	79.4µM*	i	i	i
